Results taken from PubChem BioAssay AID819 (Columbia University Molecular Screening Center, 2007).
Hit rate of the full screen: of about 94,000 compounds, about 280 (0.3%) were called active.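 How the source made its calls: active means activation above 40%, about the mean plus 3 SD, also judged a hit on visual image review; inconclusive means activation above 40% but not a hit on visual review; inactive means activation not above 40% and no visual hit.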 Only a selection was taken, and actives are over-represented in it overall.

Experiment: enhancers of NFkB p65 translocation in HUVEC – imaging, IL-1B stimulus, high-content imaging, primary screen (AID 819);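 further: percent activation is computed from the nuclear over cytoplasmic p65 intensity ratio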
Conditions: HUVEC IL-1B NFkB p65 nuclear translocation imaging; at 2 µM; active compounds read high

Question: Which activation does the source give for `CCNC(=S)NNC(=O)Cc1ccccc1` here?
Answer: 0.95% (inactive)

Question: With `COc1ccc(OC)c(C(=O)c2coc3ccc(O)c(CN4CCOCC4)c23)c1` as the molecule, how does the activation read?
Answer: -5.05% (inactive)

Question: Which activation does the source give for `O=C(CN1CCN(c2ccc(Cl)cc2)CC1)N1CCCC1` here?
Answer: -4.06% (inactive)

Question: Which activation does the source give for `CCN1CCN(Cc2nc3c(c(=O)n(C)c(=O)n3C)n2CC(=O)c2ccccc2)CC1` here?
Answer: 21.5% (inactive)

Question: Which activation does the source give for `Cc1cc(C)cc(OCC(=O)NNC(=O)c2cc3ccccc3oc2=O)c1` here?
Answer: -12% (inactive)

Question: For `CCN(CC)S(=O)(=O)c1ccc(N2CCOCC2)c(C(=O)O)c1`, which activation is on record?
Answer: 11.9% (inactive)

Question: With `COc1ccc(OCC(=O)NNC(=O)c2ccc(-c3ccccc3)cc2)cc1` as the molecule, how does the activation read?
Answer: 21.4% (inactive)

Question: For `COc1ccccc1C(=O)n1nc(-c2ccccc2)nc1N`, which activation is on record?
Answer: 13.8% (inactive)

Question: With `Cc1ccc(OCC(=O)Nc2cccc3c2CCCC3)cc1C` as the molecule, how does the activation read?
Answer: 13.2% (inactive)

Question: With `Cc1cccc(-n2ncc(C#N)c2-n2cccc2)c1` as the molecule, how does the activation read?
Answer: -2.16% (inactive)

Question: Which activation does the source give for `O=C(CN1C(=O)NC2(CCCC2)C1=O)Nc1ccc(F)c(F)c1F` here?
Answer: 40.4% (active)

Question: For `CC(Oc1ccc(-c2ccccc2)c(F)c1)c1ccn(S(=O)(=O)c2cccc3ccccc23)n1` (stereo not given), which activation is on record?
Answer: -9.3% (inactive)

Question: For `S=C(NCCC1=CCCCC1)Nc1ccccc1`, which activation is on record?
Answer: -10.4% (inactive)

Question: For `Clc1ccc(-c2nnc(-c3ccccc3)nc2N2CCSCC2)cc1`, which activation is on record?
Answer: 6.76% (inactive)

Question: Which activation does the source give for `Cc1cccc(-c2nc3c(c(SCC(=O)N4CCOCC4)n2)CCCC3)c1` here?
Answer: 16.6% (inactive)

Question: For `O=C(CSc1nnnn1-c1ccccc1)NCc1ccco1`, which activation is on record?
Answer: -8.15% (inactive)

Question: For `CCOC(=O)CC(=O)CSc1nc(-c2ccccc2)cc(-c2ccc(Cl)cc2)c1C#N`, which activation is on record?
Answer: 5.19% (inactive)

Question: Which activation does the source give for `CC(=O)c1cnc(SCCN2C(=O)c3ccccc3C2=O)nc1C` here?
Answer: -4.03% (inactive)

Question: For `NS(=O)(=O)c1ccc(Nc2nc(-c3ccccc3)cs2)cc1`, which activation is on record?
Answer: -18.6% (inactive)

Question: Which activation does the source give for `CCCCn1c(=S)[nH]c2cc(S(=O)(=O)N3CCCCC3)ccc21` here?
Answer: 6.8% (inactive)

Question: Which activation does the source give for `O=C(O)c1ccccc1-c1ccccc1C(=O)Nc1cccc2ccccc12` here?
Answer: 8.14% (inactive)

Question: For `O=C1OC(c2ccc(Cl)cc2)=N/C1=C\c1cccnc1`, which activation is on record?
Answer: 34.5% (inactive)

Question: Which activation does the source give for `O=C(/C=C/Nc1ccccc1OC(F)(F)F)C(F)(F)F` here?
Answer: 10.9% (inactive)

Question: For `COc1ccc(C(=O)n2nc(-c3ccc(Cl)cc3)nc2N)cc1OC`, which activation is on record?
Answer: 41.4% (active)

Question: With `CCN1CCN(Cc2c(O)ccc3c(=O)c(-c4ccc(OC)c(OC)c4)c(C(F)(F)F)oc23)CC1` as the molecule, how does the activation read?
Answer: 65.5% (active)

Question: With `CC(C)(CCl)C(=O)Nc1ccc(Sc2ccc(F)cc2)cc1` as the molecule, how does the activation read?
Answer: -5.55% (inactive)

Question: With `CCOC(=O)CSc1ncc(-c2cccc(Cl)c2)cn1` as the molecule, how does the activation read?
Answer: 4.13% (inactive)

Question: With `CN(C)/C=C/C(=O)c1ccccc1F` as the molecule, how does the activation read?
Answer: -2.94% (inactive)

Question: With `O=c1c2ccccc2nc2n1C(CSc1ccc(Cl)cc1)CN2` (stereo not given) as the molecule, how does the activation read?
Answer: -5.53% (inactive)

Question: For `COc1ccc(-c2[nH]nc(-c3ccccc3)c2-c2nc3ccccc3[nH]2)cc1`, which activation is on record?
Answer: -1.89% (inactive)

Question: For `CC(Oc1ccc(Cl)cc1Cl)C(=O)/C=C/N(C)C` (stereo not given), which activation is on record?
Answer: 4.7% (inactive)

Question: With `COc1ccccc1NC(=O)c1ccc2nc(N3C(=O)CCC3=O)sc2c1` as the molecule, how does the activation read?
Answer: 11.6% (inactive)

Question: For `O=C(Cn1c(-c2cscn2)nc2ccccc21)Nc1ccc(Cl)cc1`, which activation is on record?
Answer: 3.1% (inactive)

Question: Which activation does the source give for `O=C(Cc1ccccc1)Nc1c(C(=O)N2CCCCCC2)cnn1-c1ccccc1` here?
Answer: -2.59% (inactive)

Question: For `COc1ccc(NC(=O)Cn2c(-c3ccc(OC)cc3)cn(-c3ccc(C)cc3)c2=O)cc1`, which activation is on record?
Answer: 5.6% (inactive)

Question: Which activation does the source give for `CCN(CC)CCNc1ccc(Cl)cc1[N+](=O)[O-]` here?
Answer: 11.6% (inactive)

Question: Which activation does the source give for `COc1ccc(CCNC(=S)NC(=O)/C=C/c2ccc(C)cc2)cc1OC` here?
Answer: -6.74% (inactive)

Question: For `N#Cc1cc([N+](=O)[O-])ccc1Oc1cccc(/C=N/NC(=O)c2ccc(Cl)cc2)c1`, which activation is on record?
Answer: 1.88% (inactive)

Question: For `CC(=O)NC1=NN(C(C)=O)C(C)(c2ccc(Cl)s2)S1` (stereo not given), which activation is on record?
Answer: -0.11% (inactive)

Question: For `CCCN1Cc2cccc(C(=O)Nc3ccc(S(=O)(=O)N4CCCCCC4)cc3)c2C1=O`, which activation is on record?
Answer: 7.44% (inactive)

Question: Which activation does the source give for `COc1ccc(CCN(C(=O)COc2ccccc2)c2nc(-c3ccccc3)cs2)cc1OC` here?
Answer: 4.5% (inactive)

Question: Which activation does the source give for `Cc1[nH][nH]c(=O)c1C(c1ccc(-c2ccc(Cl)cc2)o1)c1c(C)[nH][nH]c1=O` here?
Answer: 49.6% (active)

Question: For `C=CCn1c(Cn2nnc3ccccc32)nnc1SCC(=O)N/N=C/c1cc(Br)cc(OC)c1O`, which activation is on record?
Answer: -7.49% (inactive)

Question: With `COc1cc(OC)cc(C(=O)NC2CCN(C(=O)N3c4ccccc4Sc4ccccc43)CC2)c1` as the molecule, how does the activation read?
Answer: 1.07% (inactive)

Question: Which activation does the source give for `CCCCCCCC(=O)NC(Nc1ccccc1OC)C(Cl)(Cl)Cl` (stereo not given) here?
Answer: -6.09% (inactive)

Question: With `O=C(c1ccc2c(c1)OCO2)N1CCOCC1` as the molecule, how does the activation read?
Answer: -1.72% (inactive)

Question: With `COc1ccc(C2C=C(c3ccc(Br)cc3)Nc3nc(NS(C)(=O)=O)nn32)cc1` (stereo not given) as the molecule, how does the activation read?
Answer: 5.63% (inactive)

Question: For `COc1ccc(CC(=O)c2ccc(O)cc2O)cc1OC`, which activation is on record?
Answer: 3.51% (inactive)

Question: For `Cc1cc2c(cc1C)N(C(=O)CN1C(=O)c3ccccc3C1=O)C(C)(C)c1ssc(=S)c1-2`, which activation is on record?
Answer: 17.4% (inactive)

Question: With `CC(C)(C)Cc1nnc(NC(=O)c2cc(-c3ccccc3)nc3ccccc23)s1` as the molecule, how does the activation read?
Answer: 41.2% (active)

Question: With `Cc1cccc(N2CCN(C(=O)CN(C)S(=O)(=O)c3ccc4c(c3)CCC(=O)N4)CC2)c1C` as the molecule, how does the activation read?
Answer: -2.04% (inactive)

Question: For `CCn1c(Cc2cccs2)nnc1SCC(=O)c1ccc(C)cc1`, which activation is on record?
Answer: 8.94% (inactive)

Question: With `Cc1cc(Nc2ccccc2)nc(N)n1` as the molecule, how does the activation read?
Answer: 19.9% (inactive)

Question: For `CCOc1ccccc1C(=O)NCc1ccco1`, which activation is on record?
Answer: 8.02% (inactive)

Question: Which activation does the source give for `Cc1cc([N+](=O)[O-])c(NC2CCCCC2)c([N+](=O)[O-])c1` here?
Answer: 3.11% (inactive)

Question: For `CCC(C)n1c(-c2cc(OC)c(OC)c(OC)c2)nc2nc3ccccc3nc21` (stereo not given), which activation is on record?
Answer: 6.63% (inactive)

Question: Which activation does the source give for `O=C(Cn1cncn1)N/N=C/c1c2ccccc2cc2ccccc12` here?
Answer: -10.3% (inactive)

Question: Which activation does the source give for `CCC1(CC)NC(=O)N(CC(=O)OCC(=O)Nc2ccc(C(F)(F)F)cc2)C1=O` here?
Answer: -31.3% (inactive)

Question: Which activation does the source give for `O=C1C(=O)N(c2ccccc2)c2ccccc21` here?
Answer: -1.05% (inactive)

Question: With `COC(=O)c1cc(OC)c(OC)cc1NC(=O)CSc1ccc(C)cc1` as the molecule, how does the activation read?
Answer: -0.33% (inactive)
